# Laboratory results from the supplement of paper PMC8728848.
# The entries come from a sample that favours the strongest signals as a whole.
# Assays:
# Experiment in all cases: glycan array binding signal (z-score within array); higher = stronger binding
# Details in all cases: glycan notation: IUPAC condensed, linker removed
# [1] = molecular target: Gal3S(b1-4)[Fuc(a1-3)]GlcNAc
# Outline: (§1)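 Negative Z-scores can be read as non-binding. The Z-score is calculated within each array and then averaged across arrays of one protein sequence at different concentrations or buffers and across linkers. Arrays, 3228 in all, were curated from the Consortium for Functional Glycomics database and kept only where the protein sequence was available.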
# [2] = molecular target: GalNAc(a1-3)GalNAc(b1-3)Gal(a1-4)Gal(b1-4)GlcNAc
# Outline: as §1
# Glc(a1-4)Glc = molecular target: Glc(a1-4)Glc
# Outline: as §1
# [3] = molecular target: GlcA3S(b1-3)Gal(b1-4)GlcNAc(b1-3)Gal(b1-4)Glc
# Outline: as §1
# [4] = molecular target: GlcNAc(a1-4)Gal(b1-3)GlcNAc
# Outline: as §1
# [5] = molecular target: GlcNAc(a1-4)Gal(b1-4)GlcNAc(b1-3)Gal(b1-4)Glc
# Outline: as §1
# [6] = molecular target: GlcNAc(b1-3)Gal(b1-4)GlcNAc(b1-2)Man(a1-3)[GlcNAc(b1-3)Gal(b1-4)GlcNAc(b1-2)Man(a1-6)]Man(b1-4)GlcNAc(b1-4)[Fuc(a1-6)]GlcNAc
# Outline: as §1
# [7] = molecular target: GlcNAc(b1-3)Gal(b1-4)GlcNAc(b1-2)[GlcNAc(b1-3)Gal(b1-4)GlcNAc(b1-6)]Man(a1-6)[GlcNAc(b1-3)Gal(b1-4)GlcNAc(b1-2)Man(a1-3)]Man(b1-4)GlcNAc(b1-4)GlcNAc
# Outline: as §1
# [8] = molecular target: GlcNAc(b1-3)Gal(b1-4)GlcNAc(b1-3)Gal(b1-4)GlcNAc(b1-2)Man(a1-3)[GlcNAc(b1-3)Gal(b1-4)GlcNAc(b1-3)Gal(b1-4)GlcNAc(b1-2)Man(a1-6)]Man(b1-4)GlcNAc(b1-4)[Fuc(a1-6)]GlcNAc
# Outline: as §1
# [9] = molecular target: GlcNAc(b1-3)[GlcNAc(b1-4)][GlcNAc(b1-6)]GlcNAc
# Outline: as §1
# [10] = molecular target: GlcNAc(b1-4)GlcNAc(b1-4)GlcNAc(b1-4)GlcNAc(b1-4)GlcNAc
# Outline: as §1
# GlcNAc(b1-6)GalNAc = molecular target: GlcNAc(b1-6)GalNAc
# Outline: as §1
# [11] = molecular target: GlcNAc6S(b1-3)Gal(b1-4)GlcNAc
# Outline: as §1
# [12] = molecular target: Man(a1-2)Man(a1-2)Man(a1-3)Man
# Outline: as §1
# Man(a1-3)[Man(a1-6)]Man = molecular target: Man(a1-3)[Man(a1-6)]Man
# Outline: as §1
# [13] = molecular target: Man(a1-3)[Man(a1-6)]Man(a1-6)[Man(a1-2)Man(a1-3)]Man(b1-4)GlcNAc(b1-4)GlcNAc
# Outline: as §1
# [14] = molecular target: Man(a1-3)[Man(a1-6)]Man(b1-4)GlcNAc(b1-4)GlcNAc
# Outline: as §1
# Man(a1-6)Man = molecular target: Man(a1-6)Man
# Outline: as §1
# [15] = molecular target: Neu5Ac(a2-3)Gal(b1-3)GalNAc
# Outline: as §1
# [16] = molecular target: Neu5Ac(a2-3)Gal(b1-4)GlcNAc(b1-2)Man(a1-3)[Neu5Ac(a2-3)Gal(b1-4)GlcNAc(b1-2)Man(a1-6)]Man(b1-4)GlcNAc(b1-4)[Fuc(a1-6)]GlcNAc
# Outline: as §1
# [17] = molecular target: Neu5Ac(a2-3)Gal(b1-4)GlcNAc(b1-3)Gal(b1-4)GlcNAc(b1-3)Gal(b1-4)GlcNAc(b1-2)Man(a1-3)[Neu5Ac(a2-3)Gal(b1-4)GlcNAc(b1-3)Gal(b1-4)GlcNAc(b1-3)Gal(b1-4)GlcNAc(b1-2)Man(a1-6)]GalNAc
# Outline: as §1
# [18] = molecular target: Neu5Ac(a2-3)Gal(b1-4)GlcNAc(b1-6)GalNAc
# Outline: as §1
# [19] = molecular target: Neu5Ac(a2-3)Gal(b1-4)[Fuc(a1-3)]GlcNAc(b1-3)GalNAc
# Outline: as §1
# [20] = molecular target: Neu5Ac(a2-3)[GalNAc(b1-4)]Gal(b1-4)Glc
# Outline: as §1
# [21] = molecular target: Neu5Ac(a2-6)Gal(b1-3)GlcNAc(b1-3)[Gal(b1-4)GlcNAc(b1-6)]Gal(b1-4)Glc
# Outline: as §1
# [22] = molecular target: Neu5Ac(a2-6)Gal(b1-4)GlcNAc(b1-2)Man(a1-3)[Man(a1-6)]Man(b1-4)GlcNAc(b1-4)GlcNAc
# Outline: as §1
# [23] = molecular target: Neu5Ac(a2-6)Gal(b1-4)GlcNAc(b1-2)Man(a1-3)[Neu5Ac(a2-6)Gal(b1-4)GlcNAc(b1-2)Man(a1-6)]Man(b1-4)GlcNAc(b1-4)GlcNAc
# Outline: as §1
# [24] = molecular target: Neu5Ac(a2-6)Gal(b1-4)GlcNAc(b1-2)Man(a1-3)[Neu5Ac(a2-6)Gal(b1-4)GlcNAc(b1-2)Man(a1-6)]Man(b1-4)GlcNAc(b1-4)[Fuc(a1-6)]GlcNAc
# Outline: as §1
# [25] = molecular target: Neu5Ac(a2-6)Gal(b1-4)GlcNAc(b1-2)Man(a1-6)[Gal(b1-4)GlcNAc(b1-2)Man(a1-3)]Man(b1-4)GlcNAc(b1-4)GlcNAc
# Outline: as §1
# [26] = molecular target: Neu5Ac(a2-6)Gal(b1-4)GlcNAc(b1-2)Man(a1-6)[Man(a1-3)]Man(b1-4)GlcNAc(b1-4)GlcNAc
# Outline: as §1
# Neu5Ac(a2-6)GalNAc = molecular target: Neu5Ac(a2-6)GalNAc
# Outline: as §1
# [27] = molecular target: Neu5Gc(a2-3)Gal(b1-3)[Fuc(a1-4)]GlcNAc
# Outline: as §1
# [28] = molecular target: Neu5Gc(a2-8)Neu5Ac(a2-3)Gal(b1-4)GlcNAc
# Outline: as §1
binder,measurement,setting,value
RBMC1 (Vibrio cholerae) (protein) QQSQRVVTADNLMYLRSGFAIDAIGTTVNNLVGGPVQGTNGGVLRAPIALDQLQSVEVTSGLYNWGGYHIVAIKFTMKDGSSVLLGSTHYASNKKVETYTVPQGKRIKQINVWTGGWLVEGFQFVY,glycan array binding signal (z-score),[1],-0.188
same,glycan array binding signal (z-score),[2],-0.064
same,glycan array binding signal (z-score),Glc(a1-4)Glc,-0.216
same,glycan array binding signal (z-score),[3],-0.217
same,glycan array binding signal (z-score),[4],-0.355
same,glycan array binding signal (z-score),[5],-0.284
same,glycan array binding signal (z-score),[6],2.83
same,glycan array binding signal (z-score),[7],-0.295
same,glycan array binding signal (z-score),[8],2.5
same,glycan array binding signal (z-score),[9],-0.158
same,glycan array binding signal (z-score),[10],-0.358
same,glycan array binding signal (z-score),GlcNAc(b1-6)GalNAc,-0.289
same,glycan array binding signal (z-score),[11],-0.267
same,glycan array binding signal (z-score),[12],-0.395
same,glycan array binding signal (z-score),Man(a1-3)[Man(a1-6)]Man,0.002
same,glycan array binding signal (z-score),[13],0.166
same,glycan array binding signal (z-score),[14],1.13
same,glycan array binding signal (z-score),Man(a1-6)Man,1.1
same,glycan array binding signal (z-score),[15],-0.226
same,glycan array binding signal (z-score),[16],3.39
same,glycan array binding signal (z-score),[17],0.281
same,glycan array binding signal (z-score),[18],-0.114
same,glycan array binding signal (z-score),[19],-0.194
same,glycan array binding signal (z-score),[20],-0.432
same,glycan array binding signal (z-score),[21],-0.461
same,glycan array binding signal (z-score),[22],10.4
same,glycan array binding signal (z-score),[23],4.94
same,glycan array binding signal (z-score),[24],11.9
same,glycan array binding signal (z-score),[25],3.13
same,glycan array binding signal (z-score),[26],-0.031
same,glycan array binding signal (z-score),Neu5Ac(a2-6)GalNAc,-0.35
same,glycan array binding signal (z-score),[27],-0.039
same,glycan array binding signal (z-score),[28],-0.406
